Results on 23 molecules are retold here after PubChem BioAssay (Tox21).

SMILES strings stand for the structures. A number with no mark means an inactive call. The source made the active and inactive calls. Unless noted, calls follow the shape of the dose curve; as a rule, active = well fitted curve in the direction sought with a large enough effect in the repeat runs; inconclusive = weak or mixed curves; inactive = flat fitted curve, though single readings scatter.

Experiment [1] can be described thus: qHTS assay to test for compound auto fluorescence at 535 nm (green) in HEK293 cells (AID 720680). (In qHTS, concentration-response curves come from the screen itself.)
Experiment [2] is described as follows: qHTS assay to test for compound auto fluorescence at 460 nm (blue) in HEK293 cell free culture (AID 720681). Also: potency is read from the fitted curve at half-maximal effect. Put shortly: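 Blue fluorescence (Ex 405/Em 460 nm, triamterene-equivalent) was read immediately after pin transfer of compound or DMSO into medium (DMEM, 10% FBS) without cells.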
Experiment [3] in a line: qHTS assay to test for compound auto fluorescence at 535 nm (green) in HEK293 cell free culture (AID 720682). The procedure, abridged: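 Green-channel intensity (Ex/Em 485/535 nm) was recorded from compound-treated wells containing only DMEM with 10% FBS. Fluorescein provided the equivalency standard.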
Experiment [4] in a line: qHTS assay to test for compound auto fluorescence at 590 nm (red) in HEK293 cell free culture (AID 720683). The procedure, abridged: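 Red-channel autofluorescence of compounds in culture medium (DMEM, 10% FBS), no cells, measured at 540/590 nm. Rose Bengal sodium is the reference fluorophore for equivalence.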
The nature of experiment [5]: qHTS assay to test for compound auto fluorescence at 460 nm (blue) in HepG2 cell free culture (AID 720685). Also: potency is read from the fitted curve at half-maximal effect. The procedure, abridged: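 Cell-free plates of MEM plus 10% FBS received 23 nL compound or DMSO vehicle; blue-channel (405/460 nm) intensity scored against triamterene as reference fluorophore.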
Experiment [6] in a line: qHTS assay to test for compound auto fluorescence at 535 nm (green) in HepG2 cell free culture (AID 720686).
Experiment [7] in a line: qHTS assay to test for compound auto fluorescence at 460 nm (blue) in HepG2 cells (AID 720687). Also: potency is read from the fitted curve at half-maximal effect. The procedure, abridged: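 Blue-channel autofluorescence (Ex/Em 405/460 nm, triamterene-equivalent) was measured after 1 hr compound exposure at 37 C, 5% CO2. Cells were HepG2, plated overnight at 37 C in MEM plus 10% FBS.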
Experiment [8] has as its target Glucocorticoid receptor (Homo sapiens) (UniProt P04150). Put plainly: qHTS assay to identify small molecule agonists of the glucocorticoid receptor (GR) signaling pathway (AID 720691; active = well fitted activation curve with a large enough effect in the signal ratio in the repeat runs, not every such curve was filed as active; inconclusive = weak or mixed curves, or effect the other way; inactive = no such curve, though single readings can be large or run the other way; the % refers to the signal ratio; also: potency is read from the fitted curve at half-maximal effect). The procedure, abridged:
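Cells: GR-bla HeLa, endogenous GR with stably integrated GRE-beta-lactamase reporter. Treatment 18 h, 37 C, compounds delivered in DMSO. Detection via LiveBLAzer B/G FRET substrate, 2 h RT, fluorescence intensity.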

For experiment [9] the target is unchanged. Put plainly: qHTS assay to identify small molecule antagonists of the glucocorticoid receptor (GR) signaling pathway (AID 720692; active = well fitted inhibition curve with a large enough effect in the signal ratio in the repeat runs, not every such curve was filed as active; inconclusive = weak or mixed curves, or effect the other way; inactive = no such curve, though single readings can be large or run the other way; the % refers to the signal ratio). Put shortly:
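Quantitative HTS in antagonist format: HeLa cells expressing endogenous GR and a stably integrated GRE-bla reporter, stimulated with 5 nM dexamethasone (final) alongside test compounds for 18 h.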

Experiment [10] can be described thus: qHTS assay to test for compound auto fluorescence at 590 nm (red) in HepG2 cell free culture (AID 720684). The procedure, abridged: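 Cell-free; medium MEM + 10% FBS; compound or DMSO added by pintool; read Ex 540/Em 590 nm; Rose Bengal sodium as red reference fluorophore.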
% is scaled to controls: 0 for no effect and ±100 for the full control effect; tags tell the direction and shape of the fitted curve or compound fluorescence and quenching.

Glucocorticoid receptor (Homo sapiens), sequence (P04150 whole entry, looked up): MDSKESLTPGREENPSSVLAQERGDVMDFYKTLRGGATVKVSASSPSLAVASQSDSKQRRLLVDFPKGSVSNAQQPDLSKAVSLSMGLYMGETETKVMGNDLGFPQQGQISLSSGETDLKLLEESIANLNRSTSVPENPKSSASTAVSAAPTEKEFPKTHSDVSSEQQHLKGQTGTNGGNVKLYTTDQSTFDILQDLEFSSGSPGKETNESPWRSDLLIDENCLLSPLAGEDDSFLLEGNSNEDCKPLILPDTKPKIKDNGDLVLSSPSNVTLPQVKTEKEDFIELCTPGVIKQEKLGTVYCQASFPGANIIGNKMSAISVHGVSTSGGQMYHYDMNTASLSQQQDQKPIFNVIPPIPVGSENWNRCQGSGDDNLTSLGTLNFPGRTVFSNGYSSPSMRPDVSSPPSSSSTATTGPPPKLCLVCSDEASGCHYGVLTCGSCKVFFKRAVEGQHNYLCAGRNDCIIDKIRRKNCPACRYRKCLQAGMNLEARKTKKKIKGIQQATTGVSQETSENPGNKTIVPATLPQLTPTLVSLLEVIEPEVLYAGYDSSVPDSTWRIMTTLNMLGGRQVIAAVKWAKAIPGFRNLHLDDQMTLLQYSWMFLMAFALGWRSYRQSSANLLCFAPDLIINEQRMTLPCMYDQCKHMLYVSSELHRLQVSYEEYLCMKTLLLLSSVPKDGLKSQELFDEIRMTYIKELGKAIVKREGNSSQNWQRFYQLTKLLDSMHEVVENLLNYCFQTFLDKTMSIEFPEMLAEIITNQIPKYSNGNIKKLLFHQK

In the case of `CCc1c2c(nc3ccc(OC(=O)N4CCC(N5CCCCC5)CC4)cc13)-c1cc3c(c(=O)n1C2)COC(=O)[C@]3(O)CC`, the molecule was classed as inactive in experiment [1], in [3], in [4] and in experiment [6]. Further, the Potency in experiment [2] is 12.6 µM (active); in experiment [5] it was 12.6 µM [fluorescent] (active); in experiment [7] it was 15.8 µM [fluorescent] (active).
`CC(CCO)CCc1ccccc1` (centres undefined): the molecule was called inactive in experiment [1], in experiment [3], in experiment [4] and in experiment [6]. Also, the Potency entry in [2], in experiment [5], in experiment [7], in experiment [8] and in experiment [9] was “inactive” in each case.
For the molecule `CC(=O)OCC(=O)[C@@]12OC(C)(C)O[C@@H]1C[C@H]1[C@@H]3C[C@H](F)C4=CC(=O)C=C[C@]4(C)[C@@]3(F)[C@@H](O)C[C@@]12C`, the fluorescence, % of fluorescein in experiment [1] is -0.0611% [at 18.6 µM]. The fluorescence, % of fluorescent control in experiment [2] was -0.0905% [at 18.6 µM]; in [5], -0.0666% [at 18.6 µM]; in experiment [7], 0.231% [at 18.6 µM]. For the same molecule, the activity change in experiment [3] was -0.0593% [at 18.6 µM]. Besides, in [10], the fluorescence, % of Rose Bengal was -0.181% [at 18.6 µM]. For the same molecule, the fluorescence, % of fluorescein control in [6] is -0.0467% [at 18.6 µM].
Consider `CCOC(=O)C(C)Oc1ccc(Oc2nc3ccc(Cl)cc3o2)cc1` (centres undefined), for which the result in experiment [1], in experiment [3], in experiment [4] and in experiment [10] was inactive. The Potency result in experiment [2], in experiment [7] and in experiment [8] was “inactive” in each case.
With `N#C/C(=C1/SC[C@@H](c2ccc(Cl)cc2Cl)S1)n1ccnc1`, the molecule was called inactive in experiment [1], in [3] and in experiment [4]. In addition, the Potency result in [2], in [5] and in experiment [7] was “inactive” in each case.
Consider `CCCCCCCCCCOS(=O)(=O)O`, for which the call in experiment [1], in experiment [3], in [4] and in experiment [6] was inactive. Further, the Potency result in experiment [2], in [5] and in experiment [7] was “inactive” each time.
`COc1ccc(C(=O)c2cccc(O)c2)c(OC)c1`: the molecule was called inactive in experiment [1], in experiment [3], in [4] and in [6]. The Potency entry in experiment [2], in experiment [5], in experiment [7] and in experiment [8] was “inactive” each time.
For `Nc1ccc(Cl)cc1[N+](=O)[O-]`, the result in experiment [1], in experiment [3] and in experiment [4] was inactive. In addition, the Potency entry in [2], in experiment [5] and in experiment [7] was “inactive” in each case.
Take `Cc1ccc(S(=O)(=O)NC2CCCCC2)cc1`: the outcome in experiment [1], in experiment [3], in experiment [4] and in experiment [6] was inactive. For the same molecule, the Potency result in [2], in [5], in [7], in [8] and in [9] was “inactive” throughout.
Turning to `O=C1NCCN1`, the result in experiment [1], in experiment [3], in experiment [4] and in experiment [10] was inactive. The Potency entry in [2], in experiment [7], in experiment [8] and in experiment [9] was “inactive” each time.
For `CC(=O)Nc1ccccc1C`, the outcome in [1], in [3], in [4] and in experiment [6] was inactive. Moreover, the Potency result in experiment [2], in experiment [5], in [7], in [8] and in experiment [9] was “inactive” throughout.
In the case of `CCCCCCCCCCCC[N+](C)(C)CCCS(=O)(=O)[O-]`, the molecule was classed as inactive in experiment [1], in experiment [3], in [4] and in experiment [6]. Also, the Potency result in [2], in experiment [5], in experiment [7] and in experiment [8] was “inactive” in each case.
Regarding `CCCOC(=O)c1ccc(N)cc1`, the molecule was classed as inactive in experiment [1], in experiment [3], in experiment [4] and in [6]. Also, the Potency result in experiment [2], in experiment [5] and in experiment [7] was “inactive” in each case.
For the molecule `CC(C)CCCC(=O)O`, the call in [1], in experiment [3], in [4] and in experiment [6] was inactive. The Potency entry in experiment [2], in [7], in experiment [8] and in experiment [9] was “inactive” in each case.
On to `Cc1ccccc1N1C(=O)c2cc(S(N)(=O)=O)c(Cl)cc2NC1C` (centres undefined), for which the molecule was classed as inactive in experiment [1], in [3], in experiment [4] and in experiment [6]. The Potency entry in [2], in experiment [5], in [7], in [8] and in experiment [9] was “inactive” throughout.
With `CCn1nc(C)c2c1C(=O)NCC(c1ccc(O)cc1)=N2`, the molecule was classed as inactive in experiment [1], in experiment [3], in [4] and in [6]. Moreover, the Potency entry in [2], in experiment [5], in [7] and in [8] was “inactive” each time.
With `C(=C\c1ccccc1)/CN1CCN(C(c2ccccc2)c2ccccc2)CC1`, the fluorescence, % of fluorescein in experiment [1] was 0.011% [at 18.6 µM]. For the same molecule, the results for the fluorescence, % of fluorescent control in experiment [2], in experiment [4] and in experiment [7] were 0.0548% [at 18.6 µM], -0.0283% [at 18.6 µM] and 0.0775% [at 18.6 µM], respectively. For the same molecule, in experiment [3], the activity change is -0.0228% [at 18.6 µM]. In [6], the fluorescence, % of fluorescein control was 0.012% [at 18.6 µM].
Turning to `Cc1c(C(=O)NN2CCCCC2)nn(-c2ccc(Cl)cc2Cl)c1-c1ccc(Cl)cc1`, the molecule was called inactive in experiment [1], in experiment [3], in experiment [4] and in experiment [6]. Moreover, the Potency result in experiment [2], in experiment [5], in [7] and in experiment [8] was “inactive” each time.
In the case of `O=C(O)c1cccc(O)c1`, the outcome in [1], in experiment [3] and in [4] was inactive. The Potency entry in experiment [2], in [5] and in experiment [7] was “inactive” in each case.
As for `CC(C)C(OC(=O)c1ccccc1)C(C)(C)COC(=O)c1ccccc1` (centres undefined), the result in [1], in experiment [3], in experiment [10] and in experiment [6] was inactive. The Potency entry in experiment [2], in [5] and in experiment [7] was “inactive” in each case.
For `CC1(C)O[C@@H]2C[C@H]3[C@@H]4CCC5=CC(=O)C=C[C@]5(C)[C@H]4[C@@H](O)C[C@]3(C)[C@]2(C(=O)CO)O1`, the outcome in experiment [1], in experiment [3], in experiment [4] and in experiment [6] was inactive. For the same molecule, the Potency entry in experiment [2], in experiment [5] and in experiment [7] was “inactive” each time. Also, the Potency in [8] was 0.0301 µM [inconclusive] (active).
For the molecule `CC1CC(=O)NN=C1c1ccc(NCC(C)(C)NCC(O)COc2cc(Cl)ccc2C#N)cc1` (centres undefined), the call in experiment [1], in [3], in experiment [10] and in experiment [6] was inactive. For the same molecule, the Potency entry in experiment [2], in experiment [5], in experiment [7], in experiment [8] and in experiment [9] was “inactive” throughout.
With `CO/N=C1\CN(c2nc3c(cc2F)c(=O)c(C(=O)O)cn3C2CC2)CC1CN` (centres undefined), the molecule was classed as inactive in [1], in experiment [3] and in experiment [6]. Further, the Potency entry in experiment [2], in experiment [5], in experiment [7] and in experiment [9] was “inactive” in each case.
